Measured values as given in PubChem BioAssay AID588493 (Sanford-Burnham Center for Chemical Genomics, 2011).
Out of some 360,000 compounds screened, about 2,100 (0.58%) were called active.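 Rule for the calls: active = inhibition at 20 µM, scaled to each plate's controls, above about 33% (limit read from the data); inactive = the rest.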 The entries come from a sample that favours actives as a whole.

target: 26S proteasome non-ATPase regulatory subunit 14 (Homo sapiens) (UniProt O00487); test: Rpn11 (PSMD14) deubiquitinase inhibitors, primary screen, biochemical, fluorescence polarization, uHTS (AID 588493); conditions: human 26S proteasome, Ub4-pepOG fluorescence polarization; at 20 µM; stronger effect = higher value; 20S core pre-blocked with epoxomicin
Sequence (O00487 whole entry, looked up): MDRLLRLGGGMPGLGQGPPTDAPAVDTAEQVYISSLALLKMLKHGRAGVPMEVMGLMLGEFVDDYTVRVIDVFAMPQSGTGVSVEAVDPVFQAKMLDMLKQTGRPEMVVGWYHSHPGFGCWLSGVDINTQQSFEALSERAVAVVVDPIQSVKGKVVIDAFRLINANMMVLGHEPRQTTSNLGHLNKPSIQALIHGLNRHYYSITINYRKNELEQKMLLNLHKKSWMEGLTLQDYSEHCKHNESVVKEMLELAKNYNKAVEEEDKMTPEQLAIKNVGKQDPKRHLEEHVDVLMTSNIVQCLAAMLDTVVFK

inhibition, active:
Cc1c(NC(=O)CSc2cccc3cccnc23)c(=O)n(-c2ccccc2)n1C 48.6%
O=C(N/N=C/c1cccc(Br)c1)c1ccc(N2CCCC2=O)cc1 49.1%
Cc1ccc(N=Cc2c(O)cc(C)oc2=O)c(C)c1 40.7%
Cc1ccc(-c2nnc(-c3ccc(NC(=O)c4cccs4)cc3)o2)cc1 149%
Cc1sc2nc(COC(=O)C(NC(=O)c3ccc(Cl)cc3Cl)C(C)C)[nH]c(=O)c2c1C (configuration not stated) 56.9%
Cc1cc(OCC(=O)Nc2nccs2)c2c(C)c(C)c(=O)oc2c1 61.1%
CCC/C=C(\CCC)C(NC(=O)Cc1ccccc1)c1ccc(C(=O)OC)cc1 (configuration not stated) 40.7%
Cc1ccc(Nc2nc(Cl)c(C=O)s2)cc1 108%
CN=c1scc(-c2cc(OC)ccc2OC)n1/N=C/c1c(C)[nH]c2ccccc12 56.4%
Cc1oc2c(C)c3oc(=O)c(CC(=O)N[C@@H](CC(C)C)C(=O)N[C@@H](Cc4ccccc4)C(=O)O)c(C)c3cc2c1C 71.8%
COc1ccc2c(c1)c(=Cc1ccc(N(C)C)cc1)c1cc(-c3ccccc3)[n+](C)n12 59.4%
CCNCc1cc2cc(C)ccc2[nH]c1=O 82.8%
CCC(=C/c1sc2ccc3ccccc3c2[n+]1C)/C=C1\Sc2ccc3ccccc3c2N1C 70%
O=C(CSc1cccc2cccnc12)N/N=C/c1cccnc1 71.4%
COc1ccc(NC(=O)Cn2c(-c3ccc(OC)cc3)cn(-c3ccc(C)cc3)c2=O)cc1 43.4%
Cc1cc(/C=C2/SC(=O)N(CC(=O)N3CCCC3)C2=O)ccc1N1CCOCC1 59.6%

inhibition, inactive:
COC(=O)CCSc1cc([N+](=O)[O-])cc2c1c(C1OCCS1)nn2-c1ccccc1 (configuration not stated) 14%
CCCCc1nc(NCCN)c(C#N)c2c1CSC(C)(C)C2 0.8%
Cc1cc(C)nc(NC2=NCC(=O)N2c2ccc(Cl)cc2)n1 4.1%
O=C(OCc1cc(Cl)ccc1OC(F)F)c1cccnc1 9.5%
O=C(OCCOCn1cc(Br)c(=O)[nH]c1=O)c1ccccc1 0.6%
O=C1NC(Nc2nc3ccccc3s2)(C(F)(F)F)C(=O)N1C1CCCCC1 (configuration not stated) 3.6%
CC(C)NC(=O)NC(=O)COC(=O)c1ccc(NC(=O)CC#N)cc1 -1.1%
O=C(NCc1ccccn1)C1CCN(S(=O)(=O)c2ccc(Br)cc2)CC1 -11.1%
CC(C)C1N=C2c3ccccc3N=C(SCC(=O)c3ccc(O)c(O)c3)N2C1=O (configuration not stated) -6.6%
COC(=O)c1c(CCl)noc1C(=O)NC(C)C -0.8%
CCOC(=O)CSc1nc2ccc(C)cc2n2cnnc12 3.8%
COCCCN1C(=O)c2ccc(C(=O)OCC(=O)NCc3ccccc3OC)cc2C1=O 3.9%
Cc1ccc(S(=O)(=O)N[C@@H](Cc2ccccc2)C(=O)N2CCC(C(=O)N[C@H](C(=O)O)C(C)O)CC2)cc1 (some centres not stated) -7.8%
Cc1cc2c(cc1C)N1C(=O)c3cc4ccccc4cc3NC(=O)C1C(=O)N2 (configuration not stated) 7%
CC(=O)N(O)CCCCCNC(=O)CCC(=O)N(O)CCCCCNC(=O)CCC(=O)N(O)CCCCCNC(=O)CCC(=O)O -7%
CCCn1nc(C(=O)NNC(=O)CSCC(=O)Nc2cc(C)on2)c2ccccc2c1=O 2.6%
CC(=O)n1cc([C@H]2C=C(C(=O)N3CCOCC3)O[C@@H](OCc3ccc(CO)cc3)C2)c2ccccc21 3.9%
O=C(COCc1cc(-c2ccc3c(c2)OCO3)on1)N1CCN(c2cccc(Cl)c2)CC1 6.1%
O=C(Nc1cc(Br)ccc1F)c1nc[nH]c1C(=O)NCc1ccccc1 -6.2%
CCC(=O)N(C)C(c1ccccc1Cl)c1nnnn1-c1c(C)cccc1C (configuration not stated) 2.8%
CCC(=O)N1CCC(C(N)=O)(N2CCCCC2)CC1 -4.7%
Cc1c(C=O)n(C)n(-c2ccccc2)c1=O 8.1%
COC(=O)[C@]1(C)CCC[C@@]2(C)C3CC[C@]4(OC(C)=O)C[C@@]3(CCC21)CC4=NO (some centres not stated) 0.3%
CCOc1ccc(-n2c(SCC(=O)Nc3cc(C(=O)O)ccc3Cl)nc3ccccc3c2=O)cc1 2.7%
CCn1c(Cc2ccc(OC)cc2)nnc1SCC(=O)Nc1ccc(N2CCOCC2)cc1 5%
Nc1nnc(SCCN2C(=O)c3ccccc3S2(=O)=O)s1 -2.1%
CCOc1ccc2nc(C(=O)N3CCCC(C)C3)sc2c1 (configuration not stated) -2.7%
CS(=O)(=O)c1ccc(C(=O)OCC(=O)NNC(=O)COc2ccc(Cl)cc2)cc1 22.5%
O=[N+]([O-])c1ccccc1Nc1ccc(O)cc1 0.3%
COc1cccc2c1OCC1COc3c(c(=O)n(C)c(=O)n3C)C21 (configuration not stated) -1.5%
Cc1nnc(SC(C)C(=O)c2c[nH]c3ccccc23)n1C1CC1 (configuration not stated) -0.9%
CCOC(=O)C(=O)Nc1nc(-c2ccccc2)c(CC)s1 3.6%
CC(=O)O[C@H]1c2ccccc2-c2ccccc2[C@@H]1OC(C)=O -2.7%
O=P(c1ccc2c(c1)OCCO2)(N1CCOCC1)N1CCOCC1 2.8%
COC(=O)C1=C(C)NC(=O)/C1=C/c1ccc(CNS(=O)(=O)c2ccc(C)cc2)o1 -0.8%
O=c1c2ccccc2ncn1CCc1ccncc1 1.2%
COc1ccc(NC(=O)CN(C)C(=O)c2cc(C)oc2C)cc1 -18.9%
CC(C)C(NC(=O)c1cccc(S(=O)(=O)N2CCOCC2)c1)C(=O)NCCc1ccccn1 (configuration not stated) -2.1%
O=C(Nc1c[nH]c(=O)[nH]c1=O)OCc1ccccc1 -11.5%
CCOc1cc(NC(=O)c2ccccc2C(=O)O)c(OCC)cc1NC(=O)c1ccccc1F 1.8%
CCOC(=O)CN(C(=O)COc1nc(C)cc(C)c1C#N)c1ccc(Cl)cc1 1.3%
CCOC(=O)c1ccc2c(c1)nc(SCC(=O)NC(C)C)n2CC -1.6%
CCn1cc(C(=O)OCC(=O)Nc2cccc(C)c2)c(=O)c2ccc(C)nc21 -1.5%
COc1ccc(Cc2cc(-c3ccc(F)cc3)n[nH]c2=O)cc1 -2%
Cc1ccc2c(CN3CCN(S(=O)(=O)c4ccccc4C(F)(F)F)CC3)cc(=O)oc2c1 3.9%
O=C(NCc1ccco1)C1CCCN(S(=O)(=O)c2cnc[nH]2)C1 (configuration not stated) -5.5%
COC(=O)c1ccc(C(=O)OC)c(NC(=S)N2CCN(c3ccc(F)cc3)CC2)c1 -2.6%
COc1cc(CO)ccc1OCC(=O)Nc1cccc2ccccc12 1.6%
CCC(=O)Nc1ccc2nc(C)n(Cc3ccccc3Cl)c(=O)c2c1 -7.7%
NC(=NC(=O)c1ccccc1)C1=C(O)CCC1=O -7.5%
CCOc1ccc(-c2c(C)n([O-])c3c([n+]2=O)CCCC3)cc1 3%
Cc1ccc(S(=O)(=O)N2C[C@H]3C(=O)C[C@@H](c4cccc5ccccc45)N(S(=O)(=O)c4ccc(C)cc4)[C@H]3C[C@H]2c2ccc(Cl)cc2)cc1 -1.4%
COc1ccccc1OCCn1c(SCC(N)=O)nc2ccccc21 -6.3%
COc1cc(CN(C)Cc2nc3cc(C(F)(F)F)ccc3c(=O)[nH]2)ccc1OC(F)F 5%
O=C(NCc1ccccc1Cl)C1CCN(S(=O)(=O)c2cccc3nonc23)CC1 4.7%
COc1ccc(CCNC2=C(Cl)C(=O)N(Cc3ccccc3)C2=O)cc1OC -4.9%
O=C(NCc1ccco1)C1CCCN(S(=O)(=O)c2ccccc2)C1 (configuration not stated) -4.7%
O=C(CN1CCCC1)Nc1sc2c(c1C(=O)Nc1ccccc1)CCCC2 -13.4%
CC(O)c1nc2ccccc2n1Cc1ccc([N+](=O)[O-])cc1 (configuration not stated) 1.9%
O=C(CN1CCc2cc3c(cc2C1)OCCCO3)Nc1ccccc1 1.3%
Cc1cc[n+](-c2[nH]c(=O)sc2/C=N/NC(=O)c2ccccc2[O-])cc1C -29.4%
CN(C)S(=O)(=O)c1ccc(C(=O)NCC2(N3CCOCC3)CCCCC2)cc1 2.6%
Cc1ccc(C(=O)N2CCCC2)c(F)c1F -4.7%
Cc1ccc(NC(=O)CN2CCc3ccccc3C2)cc1C 7.2%
CC1CCC2(CC1)NC(=O)N(CC(=O)NCc1ccco1)C2=O (configuration not stated) 7.9%
Cc1cc(C)c(-c2csc(NC(=O)CCCc3nc4ccccc4c(=O)[nH]3)n2)c(C)c1 8.9%
CCC(C)N1CC(=O)N2Cc3[nH]c4ccccc4c3C[C@H]2C1=O (some centres not stated) 7.3%
CCCOC(=O)c1ccc(N2C(=O)c3ccccc3C2=O)cc1 0.9%
NC(=O)Cc1ccc2sc(-c3ccccc3)nc2c1 4.7%
CCOC(=O)NN1C(=O)c2ccccc2NC1c1ccccc1O (configuration not stated) -5.9%
CCCCCCCCc1c(O)nc(-n2[nH]c(C)c(CCO)c2=O)[nH]c1=O 11.1%
